A selection: hits, their analogues and other compounds. The true share with any hit is near 1.2%.
NALP1 inh = blocks the NALP1 inflammasome reconstituted in yeast | S. cerevisiae NALP1/ASC/caspase-1 growth, X-gal OD620, 72 h | inhibition, % at 10 µM | actives 0.61% (n = 280,000) | AID 2071; in the data active = inhibition mostly above about 24%, no sharp cut-off; inactive = mostly below about 32%
APOBEC3A inh = blocks human APOBEC3A ssDNA deamination | P31941 | recombinant A3A, FAM/TAMRA ssDNA deamination fluorescence | inhibition, % at 20 µM | actives 0.41% (n = 330,000) | AID 493011;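 active = at least 40% inhibition at 20 µM here, with at most 30% in a related deaminase screen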;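 note: plate controls were A3A with DMSO for no effect and wells lacking A3A enzyme for full effect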
Target sequence (P31941 whole entry, looked up): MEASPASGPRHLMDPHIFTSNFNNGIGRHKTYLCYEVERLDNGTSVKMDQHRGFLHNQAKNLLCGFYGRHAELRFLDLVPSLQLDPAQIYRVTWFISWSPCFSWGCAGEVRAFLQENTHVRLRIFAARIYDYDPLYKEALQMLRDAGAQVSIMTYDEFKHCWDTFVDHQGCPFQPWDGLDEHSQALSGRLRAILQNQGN
A3G deaminase = inhibitors of human APOBEC3G DNA deaminase; Q9HC16; recombinant A3G, ssDNA deamination FAM/TAMRA fluorescence; inhibition, % at 20 µM; actives 0.28% (n = 330,000); AID 493012;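 active = inhibition of at least 40% at 20 µM, with no more than 30% in the related APOBEC3A deaminase screen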;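 note: plate controls were DMSO wells with A3G for no effect and wells lacking A3G enzyme for full effect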
Target sequence (Q9HC16 whole entry, looked up): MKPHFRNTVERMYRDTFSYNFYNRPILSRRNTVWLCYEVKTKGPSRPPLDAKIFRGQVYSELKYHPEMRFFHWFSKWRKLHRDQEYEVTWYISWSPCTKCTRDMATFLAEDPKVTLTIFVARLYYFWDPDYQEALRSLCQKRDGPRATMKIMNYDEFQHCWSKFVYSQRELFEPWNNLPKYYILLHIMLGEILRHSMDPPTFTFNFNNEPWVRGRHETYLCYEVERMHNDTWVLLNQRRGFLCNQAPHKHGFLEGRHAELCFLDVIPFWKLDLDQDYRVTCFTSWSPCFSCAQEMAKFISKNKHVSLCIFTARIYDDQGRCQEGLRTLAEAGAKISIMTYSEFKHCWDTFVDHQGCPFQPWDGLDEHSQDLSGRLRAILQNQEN
PolyA inh = yeast polyadenylation inhibition; S. cerevisiae SKY197-pL101 polyadenylation reporter, beta-gal luminescence; efflux-impaired pdr1/pdr3 knockout yeast; score 100 = 6 SD above DMSO; activity score, % at 12 µM; actives 0.02% (n = 300,000); AID 1875;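 active = lowest replicate activity score at least 50, where 100 means six control SD above control mean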;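 note: yeast exposed to compound for 9 h at 30 °C; higher score means more reporter readthrough which indicates perturbed polyadenylation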
APOBEC3A confirm = confirmation of human APOBEC3A DNA deaminase inhibitors. actives 63% (n = 1,400). recombinant A3A, ssDNA deaminase UDG fluorescence assay. shares compounds with APOBEC3A inh. inhibition, % at 20 µM;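 active = inhibition reaching a set limit, 80% of the first screen's cutoff, at 20 µM in any replicate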;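 note: plate controls were DMSO wells with A3A for no effect and wells lacking A3A enzyme for full effect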
UDG A3A counter = UDG inhibition in APOBEC3A counter-screen | UDG counterscreen, FAM/TAMRA uracil oligo fluorescence | shares compounds with APOBEC3A inh | inhibition, % at 20 µM | 1,000 tested, under 10 active | AID 504714; call rule not given here
The depositor's hits bear a star; x = no result given.

SMILES	NALP1 inh	APOBEC3A inh	A3G deaminase	PolyA inh	APOBEC3A confirm	UDG A3A counter
COc1ccc(NC(=O)COC(=O)CNC(=O)COc2ccccc2)cc1OC	x	-4	1	x	x	x
Cc1nc2ccc(C(=O)O)cc2c2c1CC(C)S2 (stereo not given)	7	43*	13	11	46*	4
CC12CCC(C[N+](C)(C)C1)C2(C)C (stereo not given)	-13	65*	20	-6	69*	-2
O=C(/C=C/c1cccc(C(F)(F)F)c1)NNC(=O)c1ccncc1	x	-2	0	x	x	x
N#Cc1ccc(-c2nc3ccccc3c(=O)n2O)cc1	14	-6	-4	29	x	x
O=C(Cn1c2[n+](c3ccc(C(F)(F)F)cc31)CCCCC2)Nc1ccccc1	6	60*	23	13	62*	-2
Cc1ccc(C(=O)Nc2ccncc2)c(C)c1	20	-6	-5	-8	x	x
COc1ccc(CNC(=O)CSc2nnc(NC(=O)c3ccccc3F)s2)cc1	10	-1	-4	16	x	x
COc1ccc(C(=O)N2CCc3cc(OC)c(OC)cc3C2c2ccc(OC)c(OC)c2)cc1OC (stereo not given)	29	59*	-9	1	6	6
CC1CCN(Cc2c(O)ccc3c2O/C(=C\c2ccco2)C3=O)CC1	13	97*	4	-31	36*	-5
FC(F)(F)c1ccc2c(c1)n(Cc1ccccc1)c1[n+]2CCCCC1	2	45	65	2	x	x
COc1ccc(CCNC(=O)C(C)Sc2ccc(C)cc2)cc1OC (stereo not given)	33	86*	-7	7	-7	-3
O=C(C1COc2ccccc2O1)N1CCc2ccccc21 (stereo not given)	16	43*	15	-26	36*	1
N#C/C(=C/c1ccccc1OCc1ccc(F)cc1)c1ccc(C(=O)O)cc1	0	67*	6	-2	8	x
Cc1ccc(C(=O)COC(=O)COc2ccccc2[N+](=O)[O-])s1	x	2	2	x	x	x
O=C(NC1=NCCS1)C1CCN(S(=O)(=O)c2cc([N+](=O)[O-])ccc2Cl)CC1	x	53*	12	x	53*	-4
CN(CC(=O)Nc1ccc(F)cc1)C(=O)CN1C(=O)NC2(CCCc3ccccc32)C1=O (stereo not given)	10	22	0	6	x	x
CC(C)Nc1nc(NC(C)C)nc(Nn2cnnc2)n1	9	-1	1	-3	x	x
COCCN(CC(=O)Nc1cccc(C)c1C)C(=O)CN1C(=O)NC2(CCCCC2)C1=O	x	41*	6	x	49*	1
COCCn1c(N)c(N(Cc2ccccc2)C(=O)c2ccc3ccccc3c2)c(=O)[nH]c1=O	-12	21	-1	21	x	x
COC(=O)C1=C(C)N(Cc2ccccc2)C(=NCc2ccccc2)N[C@H]1c1ccccc1	x	32	4	x	x	x
COCCn1cc(C(=S)N2CCCCC2)c2ccccc21	-3	-3	-6	-18	x	x
COc1cc(OC)c(OC)cc1/C=N/n1c(-c2n[nH]c3c2CCC3)n[nH]c1=S	2	-6	39	-9	x	x
NC(=O)c1ccc(NC(=O)COC(=O)c2cc3c(s2)CCC3)cc1	x	55*	15	x	43*	-3
O=C1CC(N2CCN(c3ccc(Cl)cc3)CC2)C(=O)N1c1ccc(F)cc1 (stereo not given)	-10	-4	-6	-19	x	x
SMILES	NALP1 inh	APOBEC3A inh	A3G deaminase	PolyA inh	APOBEC3A confirm	UDG A3A counter
CCN(CC(=O)Nc1ccc(NC(C)=O)cc1)C(=O)c1ccc(NC2CC2)c([N+](=O)[O-])c1	x	52*	24	-4	-1	x
Cc1ccc(C(=O)Nc2cc(Cl)ccc2-n2cncn2)o1	x	41*	-1	-2	48*	4
COC(=O)C1=C(C)N(Cc2ccccc2)C(=NCc2cc(OC)c(OC)c(OC)c2)N[C@H]1c1ccccc1	13	70*	25	6	47*	x
Cc1ccccc1NC(=O)N(C(C)C)C(C)C	3	83*	-4	-3	-2	-2
CCN1C(=NCCOC)N[C@@H](CCc2ccccc2)[C@H](C(=O)OC)[C@H]1C	20	46*	4	13	66*	-3
Oc1ccc(/C=N/Nc2ccnc3cc(Cl)ccc23)c(O)c1	x	0	-3	-9	x	x
COCc1ccc(C(=O)N2CCCC(C(=O)c3ccc(SC)cc3)C2)o1 (stereo not given)	-3	-2	-10	4	x	x
Cc1cc(Cl)ccc1C(=O)C1CCCN(C(=O)c2cccnc2C)C1 (stereo not given)	15	-3	-6	0	x	x
O=c1[nH]c(CSc2nc3ccccc3s2)nc2ccccc12	x	2	-3	-7	x	x
COC(=O)\C(C(C)=O)=C(/C=C/C=C/N(C)C)N(C)C	-14	47*	14	-13	35*	x
O=C(NC1CCCc2ccccc21)c1cc(Cl)ccn1 (stereo not given)	22	62*	12	-27	30	x
COc1ccc(S(=O)(=O)N(CCc2ccccc2)CC(=O)NC(C)C)cc1	12	50*	11	-15	48*	2
CCOc1ccccc1OCC(=O)Nc1cc(S(=O)(=O)N2CCCCC2)ccc1N1CCN(CC)CC1	x	60*	10	15	55*	3
Cc1cc(C)cc(N2CC(c3nc4ccccc4n3C)CC2=O)c1 (stereo not given)	x	58*	21	-19	46*	-1
COc1cccc(C(=O)N/N=C/c2ccc(Oc3ccc([N+](=O)[O-])cn3)c(OC)c2)c1	28	59*	19	3	62*	-2
O=C(N[C@@H](Cc1c[nH]c2ccccc12)C(=O)O)C1CCN(S(=O)(=O)c2cccs2)CC1	14	4	-5	-16	x	x
C/C(CC(=O)Nc1cccc(Cl)c1Cl)=N\NC(=O)C(=O)N1CCCC1	0	-2	-9	20	x	x
CN(C)C(=O)C(=O)c1c(-c2ccccc2)cc2ccccn12	37	-1	-4	-12	x	x
COC(=O)C1=C(C)N(CC2CC2)C(=NCc2cccc(Cl)c2)N[C@H]1c1ccccc1	1	59*	8	1	44*	x
Cc1cccc(C(=O)NCC(=O)N2CCCCCCC2)c1	x	-6	-8	x	x	x
CC(C)Cc1nnc(NC(=O)CCC(=O)Nc2ccccc2)s1	8	-3	-4	6	x	x
C[N+](C)(C)C/C=C1/COCO1	5	48*	18	20	76*	4
C/C(=N\NC(=O)CNC(=O)C1COc2ccccc2O1)c1ccc(Cl)cc1 (stereo not given)	12	-3	-11	25	x	x
O=C(CCNS(=O)(=O)c1ccccc1C(F)(F)F)NCCCN1CCOCC1	x	2	3	x	x	x
CC(C)c1nnc(SCC(=O)N2CCc3ccccc32)n1N	-2	5	-8	-12	x	x
Cc1cccc(NC(=O)CNC(=O)Cn2ncc(Cl)c(Cl)c2=O)c1C	x	49*	20	x	38*	2
